# Screening data as filed in PubChem.
# E coli Lon inh: inhibitors of E. coli Lon protease, primary screen, biochemical, fluorescence polarization; purified E. coli Lon protease; inhibition, % at 7.94 µM; 360,000 compounds, 0.42% hits; AID 602123, 2011; in the data active = inhibition above about 13%, passing the limit was not always enough;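 also: 0% = enzyme with probe and DMSO and 100% = no enzyme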
# MCL1-BIM inh: inhibitors of MCL1 binding to BIM-BH3, primary screen, biochemical, fluorescence polarization; Induced myeloid leukemia cell differentiation protein Mcl-1 (Homo sapiens), Q07820; inhibition, % at 10.9 µM; GST-MCL1 / FITC-Bim-BH3 fluorescence polarization; 320,000 compounds, 0.68% hits; AID 2057, 2009;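 active = inhibition above the mean inhibition of all tested compounds plus 3 SD, set per campaign, cut at about 40% in these data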;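 also: 0% = DMSO wells and 100% = unlabeled Bim-BH3 peptide control; higher means more loss of mP so more displacement of Bim peptide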
# MEX-5 binding: MEX-5 zinc finger RNA-binding disruptors – biochemical, C. elegans, fluorescence polarization, MLPCN library, primary screen; Zinc finger protein mex-5 (Caenorhabditis elegans), Q9XUB2; MEX-5/FITC-TCR2 RNA binding; active compounds read low; activity score (negative = inhibition of binding), % at 10 µM; 300,000 compounds, 0.38% hits;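 active = inhibition past about -25% in most replicates, and total fluorescence under double the plate's negative control median, limit read from the data; inconclusive = replicates evenly split on the limit, or fluorescence at least double controls; inactive = too little inhibition in most replicates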;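 also: 0% = DMSO and -100% = 5 µM competing unlabeled TCR2 RNA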
# Bcl-xL primary: inhibitors of human Bcl-xL, primary screen, biochemical, fluorescence polarization, HTS. Bcl-2-like protein 1 (Homo sapiens), Q07817. GST-Bcl-xL / FITC-Bim BH3 peptide fluorescence polarization. inhibition, % at 10.9 µM. 320,000 compounds, 0.7% hits. AID 2129, 2009;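 active = inhibition above the mean of all tested compounds plus 3 SD, cutoff set per campaign, cut at about 30% in these data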;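 also: 0% = DMSO wells and 100% = unlabeled Bim-BH3 peptide competitor; inhibitors lower millipolarization by displacing the labeled peptide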
# Target sequence (Q07817 whole entry, looked up): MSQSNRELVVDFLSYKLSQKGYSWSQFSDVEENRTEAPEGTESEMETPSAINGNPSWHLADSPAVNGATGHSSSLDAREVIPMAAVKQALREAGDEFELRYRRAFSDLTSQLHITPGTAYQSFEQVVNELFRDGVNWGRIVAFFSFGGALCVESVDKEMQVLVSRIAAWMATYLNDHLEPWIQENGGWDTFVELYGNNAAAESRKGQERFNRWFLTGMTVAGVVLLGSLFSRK
# GLD-1 TGE inh: GLD-1/TGE RNA complex disruptors, primary screen, biochemical, fluorescence polarization. Female germline-specific tumor suppressor gld-1 (Caenorhabditis elegans), Q17339. purified GLD-1 + fluorescein TGE RNA. inhibition, % at 5.96 µM. 320,000 compounds, 0.44% hits;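 active = percent inhibition above a per-plate cutoff, the plate mean of test compounds plus 3 SD, cut at about 30% in these data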;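 also: 0% = DMSO wells with GLD-1 and probe and 100% = wells lacking GLD-1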
# Target sequence (Q17339 whole entry, looked up): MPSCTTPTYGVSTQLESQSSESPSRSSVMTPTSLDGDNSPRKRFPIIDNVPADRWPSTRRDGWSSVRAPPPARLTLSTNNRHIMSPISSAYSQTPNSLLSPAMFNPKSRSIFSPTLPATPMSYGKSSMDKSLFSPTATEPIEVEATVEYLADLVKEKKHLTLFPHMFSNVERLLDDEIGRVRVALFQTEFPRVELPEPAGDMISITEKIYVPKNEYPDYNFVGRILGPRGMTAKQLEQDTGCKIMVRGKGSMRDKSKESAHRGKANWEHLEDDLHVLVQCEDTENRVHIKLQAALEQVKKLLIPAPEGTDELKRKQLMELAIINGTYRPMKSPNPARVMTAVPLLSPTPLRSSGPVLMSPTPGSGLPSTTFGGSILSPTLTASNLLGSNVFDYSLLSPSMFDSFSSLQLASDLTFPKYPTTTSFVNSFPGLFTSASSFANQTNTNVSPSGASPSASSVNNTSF
# An asterisk follows results filed as active; ? = inconclusive; · = no result shown. Most compounds without a hit are left out; they make up all but 1.4% or so of the library.
SMILES,E coli Lon inh,MCL1-BIM inh,MEX-5 binding,Bcl-xL primary,GLD-1 TGE inh
OC[C@@H]1CN(Cc2cccs2)C[C@H](n2cnc3c(N4CCCC4)ncnc32)O1,-5.9,·,·,·,·
Cc1ccc(CNC(=O)c2ccc(Br)o2)cc1,-1.2,3.6,0.3,0.7,-3.5
CC1(C(=O)NCc2ccc(F)c(F)c2)Cc2c(-c3ccccc3)ccnc2O1 (stereo unspecified),-5.3,·,·,·,·
CCN(CC)c1ccc(/C=C/c2cccc[n+]2C)c(OC)c1,-266.8,-49.8,?,-12.7,41.6*
COCCN(C(=O)c1cccc(OC)c1)c1nnc(-c2ccncc2)s1,4.7,0.6,-3.2,-0.2,0.5
NC(=O)c1c(NC(=O)C2CCCO2)sc2c1CCC2 (stereo unspecified),-1.1,5.3,0.2,-2.9,1.4
CC(=O)N1CCC(C(=O)Nc2ccc(S(=O)(=O)N3CCCC(C)C3)cc2)CC1 (stereo unspecified),-4.3,·,·,·,·
Clc1ccc(-c2nnc3sc(-c4ccc(Br)o4)nn23)cc1,11.3,35.6,·,25.1,57.6*
O=C(C(=O)N(Cc1ccccc1)Cc1ccccc1)c1c(-c2ccccc2)[nH]c2ccccc12,1.7,·,·,·,·
Cc1c(NC(=O)Nc2cccc(F)c2)c(=O)n(-c2ccccc2)n1C,-15.5,2.7,-1.1,8.3,120.8*
CCN(CC)S(=O)(=O)c1ccc(C(=O)OCCN2C(=O)c3cccc4c(N5CCOCC5)ccc(c34)C2=O)cc1,2.3,13.6,?,23.4,13.2
CC(C)(C)OC(=O)C[C@@H]1C/C=C\C[C@H](CC(=O)N[C@H](CO)Cc2ccccc2)C(=O)N[C@@H](Cc2c[nH]c3ccccc23)COC1=O,-2.4,·,·,·,-2.8
N#CC(c1nc2ccccc2nc1OCCO)S(=O)(=O)c1ccccc1 (stereo unspecified),-8.4,-1.8,-37.6*,0.5,2.6
COC(=O)C1C(O)CCC2CN3CCc4c([nH]c5ccccc45)C3CC21 (stereo unspecified),1.1,42.3*,-15.1,37.0*,16.1
COc1cccc(C2C=C(c3ccc(Br)s3)Nc3ncnn32)c1OC (stereo unspecified),-34.3,31.6,-3.3,33.7*,2.5
O=C(O)c1cc(-c2ccc(/C=N/Nc3ccc([N+](=O)[O-])cn3)o2)ccc1Cl,-7.8,·,-71.6*,·,·
Cc1coc(NC(=O)CSc2nc(-c3ccc(Cl)cc3)cc(C(F)(F)F)c2C#N)n1,-5.2,39.9*,-4.5,45.1*,6.3
COc1ccc(OC)c(CN2CCSCC2)c1,3.3,·,0.1,·,·
CNC(=O)/C=C1\NC(C)(C)Cc2ccccc21,-0.9,-3.2,2.0,1.4,-4.3
COc1ccc(C2C(C(=O)c3ccco3)=C(O)C(=O)N2c2nnc(C)s2)cc1OC (stereo unspecified),5.1,43.3*,-11.9,44.9*,18.8
COc1ccc(C(=O)c2sc3nc(-c4ccccc4)ccc3c2N)cc1,-113.3,39.9*,-2.6,52.3*,-42.9
O=C1/C(=C/c2ccc(Br)cc2)Oc2cc(O)ccc21,-182.6,24.3,-39.8*,20.5,75.8*
CCCN=C1N/C(=C\c2ccco2)C(=O)N1c1ccccc1,0.1,10.8,-1.5,8.9,19.8
Cc1cccnc1C(NC(=O)C1CCN(CCCOc2ccccc2)CC1)c1ccc(F)cc1 (stereo unspecified),-8.3,·,·,·,·
CCCCCC(=O)N1C[C@@H](n2cc(C3CC3)nn2)[C@H](O)C[C@@H]1c1ccc(OC)cc1,-7.7,·,·,·,·
SMILES,E coli Lon inh,MCL1-BIM inh,MEX-5 binding,Bcl-xL primary,GLD-1 TGE inh
c1ccc(CCn2nnnc2CN2CCCc3ccccc32)cc1,12.7,41.5*,-6.3,41.5*,5.1
CCN1CCN(C(=O)c2ccc3c(=O)n(Cc4ccccc4OC)c(=S)[nH]c3c2)CC1,1.3,-3.8,-28.8*,-2.5,3.7
CC(C)C[C@@H](COCc1cccc(C(F)(F)F)c1)N1CCN(C(=O)c2ccc(C(F)(F)F)cc2)CCC1=O,8.8,·,·,·,·
CCCC1=[N+](CC)CCn2c(C)ccc21,0.8,-15.4,-0.1,-9.0,-2.5
Cc1ccc2nc3n(c(=O)c2c1)-c1ncccc1C(=O)NC3Cc1ccccc1 (stereo unspecified),3.8,·,·,·,·
CCNC(=O)C1(C)CCN(Cc2cccc(Oc3ccccc3)c2)C1 (stereo unspecified),-5.8,·,·,·,·
COc1ccc(C2C(C#N)=C(N)OC3=C2C(=O)CC(C)(C)C3)c([N+](=O)[O-])c1OC (stereo unspecified),-5.3,6.2,-4.6,7.2,3.1
CN1c2ccccc2N(C)C1(C)c1cccc2ccccc12,-5.3,27.3,-4.3,42.7*,27.2
O=C(O)c1cc(O)c2c(c1)[C@H]([C@H]1c3cc(C(=O)O)cc(O)c3C(=O)c3c(O[C@@H]4O[C@H](CO)[C@@H](O)[C@H](O)[C@H]4O)cccc31)c1cccc(OC3O[C@H](CO)[C@@H](O)[C@H](O)[C@H]3O)c1C2=O (stereo partly specified),2.6,110.2*,-97.6*,94.1*,29.1
O=C1COc2ccccc2N1Cc1c(F)cccc1Cl,-3.0,8.4,2.4,47.4*,-2.2
CCCCNc1c(-c2ccc(F)cc2)nc2nc(C)cc(C)n12,-21.5,·,·,·,·
COc1ccc2cc(N=Cc3nc(-c4ccc(C)cc4)oc3O)cnc2c1,-1.7,3.5,-46.8*,4.2,-2.1
O=C(O)CN1C(=O)c2cccc3c(Br)ccc1c23,-4.8,0.1,-1.6,8.0,7.6
Nc1c(S(=O)(=O)O)cc(NC(=O)c2ccccc2)c2c1C(=O)c1ccccc1C2=O,15.9,108.9*,-0.9,72.0*,68.2*
CCOc1cc2c3c(c1)C(C)=CC(C)(C)N3C(=O)C2=O,-5.7,3.3,-0.7,3.2,2.6
CC1(C)OC2CC3C4CC(F)C5=CC(=O)C=CC5(C)C4(F)C(O)CC3(C)C2(C(=O)CO)O1 (stereo unspecified),3.0,52.9*,0.4,56.9*,12.3
O=C(c1cccs1)N1CCN(C(=O)c2cccs2)C1=S,3.2,·,·,·,·
Cc1cc(/C=C2\SC(=S)N(Cc3ccco3)C2=O)c(C)n1-c1ccccc1,-150.3,-29.0,-21.6,-10.4,32.4*
C=CCOc1ccc(C2C(C(=O)c3ccco3)=C(O)C(=O)N2c2nnc(C)s2)cc1 (stereo unspecified),-0.1,26.8,-6.8,33.3*,21.4
Cn1ncc([N+](=O)[O-])c1C(=O)Nc1ccccc1C#N,-9.3,·,·,·,·
O=C(OC[C@H]1O[C@@H](OC(=O)c2cc(O)c(O)c(OC(=O)c3cc(O)c(O)c(O)c3)c2)[C@H](OC(=O)c2cc(O)c(O)c(OC(=O)c3cc(O)c(O)c(O)c3)c2)[C@@H](OC(=O)c2cc(O)c(O)c(OC(=O)c3cc(O)c(O)c(O)c3)c2)[C@@H]1OC(=O)c1cc(O)c(O)c(OC(=O)c2cc(O)c(O)c(O)c2)c1)c1cc(O)c(O)c(OC(=O)c2cc(O)c(O)c(O)c2)c1,·,75.7*,·,54.6*,90.3*
Cc1ccc(Cl)cc1NC(=O)c1ccccc1OCC(=O)Nc1ccc(Cl)cc1,-6.3,9.0,0.8,6.0,-1.6
O=C1C=C(Nc2ccccc2C(=O)O)c2ccccc2C1=O,2.5,24.9,-3.8,19.9,-1.8
COc1cc(-c2nc3ccc(C)cn3c2NCc2ccccc2)ccc1-c1cccc(Cl)c1,-13.1,·,·,·,4.9
